“And” between values parts separate entries of the source, which are not always exact repeats. Equal entries are not always repeated. The source made the active and inactive calls.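 Rule for the calls: active = at least 20% inhibition of 6-phosphogluconate dehydrogenase activity; inactive = the rest.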
molecular target: 6-phosphogluconate dehydrogenase, decarboxylating (Homo sapiens) (UniProt P52209); assay: 6PGD enzyme inhibitors, primary screen, biochemical, human, recombinant enzyme, NADPH absorbance (AID 1159550); details: recombinant 6PGD, NADPH absorbance 341 nm; at 10 µM; hits give high values
Sequence (P52209 whole entry, looked up): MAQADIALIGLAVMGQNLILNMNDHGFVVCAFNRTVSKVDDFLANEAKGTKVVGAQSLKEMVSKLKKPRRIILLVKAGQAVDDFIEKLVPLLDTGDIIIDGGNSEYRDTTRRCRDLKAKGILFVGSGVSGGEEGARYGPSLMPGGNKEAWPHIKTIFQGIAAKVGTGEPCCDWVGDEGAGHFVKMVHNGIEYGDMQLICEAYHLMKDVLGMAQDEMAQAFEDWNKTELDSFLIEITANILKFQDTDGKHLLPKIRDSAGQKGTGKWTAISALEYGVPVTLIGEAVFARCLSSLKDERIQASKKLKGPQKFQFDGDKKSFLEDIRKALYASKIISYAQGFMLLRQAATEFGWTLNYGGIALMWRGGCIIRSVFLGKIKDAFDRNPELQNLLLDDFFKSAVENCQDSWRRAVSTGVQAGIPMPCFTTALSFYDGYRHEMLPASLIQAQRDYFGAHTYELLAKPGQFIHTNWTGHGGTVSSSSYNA

inhibition, inactive:
N[C@@H](COCc1ccccc1)C(=O)O 3.6%, CC(C)CCCC(C)C1CCC2C3C(=O)C=C4C[C@@H](O)CCC4(C)C3CCC12C (stereo partly specified) 12.2%, C=C1C(C2(C)C(OC(C)=O)CC(=O)OC(C)(COC(C)=O)C2CC(=O)OC)C(OC=O)C(OC(=O)C(O)C(C)CC)C2(C)C(c3ccoc3)CC(=O)C12O (stereo unspecified) 7.27%, CC1=C2C(=COC(C)C2C)C(=O)C(C(=O)O)=C1O (stereo unspecified) 10.6%, CC(=O)c1ccc(O)c(CC=C(C)C)c1 18.5%, C=C(C)C1Cc2c(ccc(C(=O)O)c2O)O1 (stereo unspecified) -0.806%, COc1ccc(-c2coc3cc(O)ccc3c2=O)c(OC)c1O 1.46%, COc1cc2c(cc1O)[C@@H](Cc1ccc(O)cc1)N(C)CC2 0.499%, C=C[C@@H]1CN2CC[C@@H]1C[C@@H]2[C@@H](O)c1ccnc2ccc(OC)cc12 8.78%, O=C(O)C=CC=Cc1ccccc1 8.52%, CC1=CC(=O)C2C(C)(C)CCCC2(C)C1(O)CCc1ccoc1 (stereo unspecified) -22.2%, CCC(=O)OCC(=O)[C@@]1(OC(=O)CC)[C@@H](C)CC2C3CCC4=CC(=O)C=C[C@]4(C)[C@@]3(F)C(O)C[C@@]21C (stereo partly specified) -9.91%, CC(C)=CCC[C@@H](C)[C@H]1CC[C@@]2(C)C3=C(CC[C@]12C)[C@@]1(C)CC[C@H](O)C(C)(C)[C@@H]1CC3 14.5%, CC(=O)OC1CCC2(C)C(CCC3C2CC(=O)C2(C)C3CC3OC4(CCC(C)CO4)C(C)C32)C1 (stereo unspecified) 5.72%, CC(=O)c1cc2c(cc1O)OC(C)(C)C=C2 16.8%, C=CC(C)(CCC1C(=C)CC(OC(C)=O)C2C(C)(C)CCCC12C)OC(C)=O (stereo unspecified) 11.4%, CC(=O)OC(C)(CCC=C(C)C)C1CC=C(C)CC1 (stereo unspecified) 0.603%, CC1OC(OC2C(Oc3cc(O)c4c(=O)cc(-c5ccc(O)cc5)oc4c3)OC(CO)C(O)C2O)C(O)C(O)C1O (stereo unspecified) -11.1%, CC1(C)C(=O)CC[C@@]2(C)C1C[C@@H](O)[C@@]1(C)C3=CC(=O)O[C@@H](c4ccoc4)[C@]3(C)CCC21 (stereo partly specified) -10.8%, CC(=O)Oc1ccc(/C=C2\N=C(c3ccccc3)OC2=O)cc1 0.187%, CC(C)CCC[C@@H](C)[C@H]1CC[C@H]2[C@@H]3CC[C@H]4CC(=O)CC[C@]4(C)[C@H]3CC[C@]12C -4.87% and 3.54%, CC(=O)[C@H]1CC[C@H]2[C@@H]3CC(=O)C4=CC(=O)CC[C@]4(C)[C@H]3CC[C@]12C -2.73%, CC(CCC(=O)O)C1CCC2C3CCC4CCCCC4(C)C3CCC12C (stereo unspecified) 14%, C=C1C(=O)OC2C[C@]3(C)[C@H](C(C)=CC[C@@H]3O)[C@@H](O)C12 (stereo partly specified) 18.1%, CC(=O)OC1C=C(C)C(COc2ccc3ccc(=O)oc3c2)C2(C)CCC(O)C(C)(C)C12 (stereo unspecified) 9.19%, COC(=O)c1cc(OC)c(=O)c2c(OC)c(OC)ccc2c1 7.65%
